Measurements taken from PubChem BioAssay (Tox21).
Values joined by “and” are separate entries in the source; they are usually repeats but may differ in a detail not shown here. Identical values can stand only once. Inconclusive results are not listed. Active and inactive are the calls of the source. Unless noted, the call rests on the fitted dose curve; in most records, active means well fitted curve in the direction sought with a large enough effect in the repeat runs; inconclusive means weak or mixed curves; inactive means no such curve, though single readings can be large; an effect the other way counts as inactive or inconclusive.

What was measured:
[1] = qHTS assay to identify small molecule agonists of the estrogen receptor alpha (ER-alpha) signaling pathway in the presence of an antagonist - cell viability counter screen (AID 1259386);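 further: series mostly up to about 92 µM; cells exposed to compounds for 22 h at 37 °C before the viability read; nearly all actives have a fitted effect of over 30% in size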
Procedure, shortened: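 ICI-182,780 at 10.0nM final accompanies the compound titration (15 concentrations, 22hr, 37C) on VM7Luc4E2 cells. The CellTiter-Fluor fluorescence readout runs in the same wells as the luciferase assay.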

[2] = target: Progesterone receptor (Homo sapiens) (UniProt P06401); assay: qHTS assay to identify small molecule antagonists of the progesterone receptor (PR) signaling pathway (AID 1346795; active means well fitted inhibition curve with a large enough effect in the signal ratio in the repeat runs, not every such curve was filed as active; the % refers to the signal ratio)
Chain of Progesterone receptor (Homo sapiens) (P06401 whole entry, looked up): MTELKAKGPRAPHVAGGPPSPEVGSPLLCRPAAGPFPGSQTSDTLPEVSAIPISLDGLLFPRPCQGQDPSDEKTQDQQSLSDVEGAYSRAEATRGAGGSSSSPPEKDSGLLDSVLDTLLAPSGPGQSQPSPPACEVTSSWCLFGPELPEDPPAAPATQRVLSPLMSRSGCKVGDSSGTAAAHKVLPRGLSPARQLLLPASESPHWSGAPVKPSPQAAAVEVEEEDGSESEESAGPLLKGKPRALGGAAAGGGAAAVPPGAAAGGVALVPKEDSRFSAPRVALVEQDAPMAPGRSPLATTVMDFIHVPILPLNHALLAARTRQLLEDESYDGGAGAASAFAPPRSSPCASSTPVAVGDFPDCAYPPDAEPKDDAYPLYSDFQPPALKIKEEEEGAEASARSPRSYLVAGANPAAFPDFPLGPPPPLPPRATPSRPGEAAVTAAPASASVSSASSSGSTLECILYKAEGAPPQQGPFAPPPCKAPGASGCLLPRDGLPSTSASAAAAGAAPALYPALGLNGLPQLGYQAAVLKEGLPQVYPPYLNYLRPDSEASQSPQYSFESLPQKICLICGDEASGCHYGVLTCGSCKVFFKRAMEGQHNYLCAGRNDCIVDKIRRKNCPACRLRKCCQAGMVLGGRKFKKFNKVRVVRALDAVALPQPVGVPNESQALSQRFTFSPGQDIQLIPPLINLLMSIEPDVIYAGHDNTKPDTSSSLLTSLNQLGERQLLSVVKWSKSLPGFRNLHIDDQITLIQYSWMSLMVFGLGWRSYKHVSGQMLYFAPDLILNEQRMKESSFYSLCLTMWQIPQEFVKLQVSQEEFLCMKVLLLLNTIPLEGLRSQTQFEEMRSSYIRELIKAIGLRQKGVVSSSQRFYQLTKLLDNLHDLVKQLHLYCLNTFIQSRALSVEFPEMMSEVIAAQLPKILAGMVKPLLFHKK
Procedure, shortened: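 Screening used a GripTite HEK293T line with PR-responsive UAS-beta-lactamase. Cells were challenged with compound in the presence of 1 nM R5020 final for 16 hr at 37C; B/G FRET substrate, 2 hr room temperature, fluorescence.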

[3] = qHTS assay to identify small molecule antagonists of the progesterone receptor (PR) signaling pathway - cell viability counter screen (AID 1346798); further: series mostly up to about 92 µM; nearly all actives have a fitted effect of over 50% in size
Procedure, shortened: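 Measures cytotoxicity in parallel with the PR antagonist reporter read: HEK293T PR-UAS-bla cells get compound and R5020 for 16 hr, and remaining viable cells are quantified by CellTiter-Glo luminescence.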

[4] = qHTS assay to identify small molecule agonists of the progesterone receptor (PR) signaling pathway - cell viability counter screen (AID 1346799; calls by dose curve; further: nearly all actives have a fitted effect of over 45% in size)
Procedure, shortened: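 Using the same plates as the PR reporter screen, HEK293T PR-UAS-bla cells received compounds for 16 hr at 37C and were then lysed with CellTiter-Glo; luminescence was read 30 min later at room temperature.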

[5] = qHTS assay to identify small molecule antagonists of the TGF-beta/Smad signaling pathway - cell viability counter screen (AID 1346824); further: nearly all actives have a fitted effect of over 50% in size
Procedure, shortened: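 SBE-bla HEK 293T cells, incubated overnight, then compound plus 0.25 ng/mL TGF-beta1 (stock added) for 5 hr at 37 C. Viability was read in the same wells by CellTiter-Glo luminescence after 30 min at room temperature.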

[6] = qHTS assay to identify small molecule agonists of the TGF-beta/Smad signaling pathway - cell viability counter screen (AID 1346829); further: top concentration of the series differs between compounds; nearly all actives have a fitted effect of over 45% in size
Procedure, shortened: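 SBE-bla HEK 293T cells plated overnight, compound exposure 5 hr at 37 C. Viability read in the same wells by CellTiter-Glo luminescence after 30 min at room temperature, following the beta-lactamase read.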

[7] = qHTS assay to identify small molecule agonists of the TGF-beta/Smad signaling pathway (AID 1346859; active means well fitted activation curve with a large enough effect in the signal ratio in the repeat runs, not every such curve was filed as active; the % refers to the signal ratio; further: series mostly up to about 77 µM)
Procedure, shortened: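 Beta-lactamase reporter activity downstream of Smad binding elements was measured in stably transfected HEK 293T cells; compounds were incubated for 5 hr, substrate for 2 hr at room temperature.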

[8] = target: Thyrotropin-releasing hormone receptor (Homo sapiens) (UniProt P34981); assay: qHTS assay to identify small molecule antagonists of the thyrotropin-releasing hormone receptor (TRHR) signaling pathway (AID 1346877; active means well fitted inhibition curve with a large enough effect in the repeat runs, not every such curve was filed as active; further: series mostly up to about 51 µM)
Chain of Thyrotropin-releasing hormone receptor (Homo sapiens) (P34981 whole entry, looked up): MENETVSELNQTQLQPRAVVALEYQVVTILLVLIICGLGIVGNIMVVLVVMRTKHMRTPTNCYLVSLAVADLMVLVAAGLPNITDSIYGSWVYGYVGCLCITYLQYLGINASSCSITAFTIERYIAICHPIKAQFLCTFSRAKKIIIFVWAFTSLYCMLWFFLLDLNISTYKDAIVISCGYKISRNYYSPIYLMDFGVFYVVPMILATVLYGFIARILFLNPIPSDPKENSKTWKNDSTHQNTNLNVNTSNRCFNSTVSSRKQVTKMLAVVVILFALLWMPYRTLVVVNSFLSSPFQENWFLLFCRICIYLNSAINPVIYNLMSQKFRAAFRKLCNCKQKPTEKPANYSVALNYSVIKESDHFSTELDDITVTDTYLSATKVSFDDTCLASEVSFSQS
Procedure, shortened: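 Screening used HEK293 cells engineered with TRHR, with a brief 5 min room-temperature compound exposure preceding addition of TRH to 1 nM. The read-out was kinetic calcium-dye fluorescence, concentration-response from 15 doses in triplicate.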

[9] = target: Thyrotropin-releasing hormone receptor (Homo sapiens) (UniProt P34981); assay: qHTS assay to identify small molecule agonists of the thyrotropin-releasing hormone receptor (TRHR) signaling pathway (AID 1346891; calls by dose curve;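 further: HEK293 cells expressing TRHR with calcium dye readout; series mostly up to about 58 µM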)
Procedure, shortened: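 Overnight-plated (18 h, 37 °C, 5% CO2) TRHR-Hek293 cells; 2 h calcium dye at 37 °C; compound in DMSO; 3-min kinetic fluorescence read.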

[10] = Human pregnane X receptor (PXR) small molecule agonists, qHTS cell viability counter screen (AID 1346977); further: nearly all actives have a fitted effect of over 50% in size
Procedure, shortened: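 After a 5hr pre-incubation, PXR-Luc HepG2 cells received compounds plus positive control in DMSO and were kept 24hr at 37C. Cell viability was quantified by fluorescence from CellTiter-Fluor added for the final hour.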

[11] = Caspase-3/7 induction in HepG2 cells by small molecules, qHTS assay (AID 1346978); further: nearly all actives have a fitted effect of over 15% in size; further: potency means the concentration at half of the fitted maximal effect
Procedure, shortened: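 Wild-type HepG2 cells, 2,000/well, settled 5 hr at 37 C and 5% CO2, then compound-treated for 17 hr; caspase-3/7 activity read by luminescent Caspase-Glo 3/7 after 30 min at room temperature.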

[12] = Caspase-3/7 induction in CHO-K1 cells by small molecules, qHTS cell viability counter screen (AID 1346979); further: nearly all actives have a fitted effect of over 35% in size
Procedure, shortened: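 Multiplexed with Caspase-Glo 3/7 in CHO-K1 cells, this counter screen added CellTiter-Fluor after 16hr of compound exposure and recorded fluorescence 1hr later.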

[13] = Caspase-3/7 induction in CHO-K1 cells by small molecules, qHTS assay (AID 1346980); further: nearly all actives have a fitted effect of over 15% in size
Procedure, shortened: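 Wild-type CHO-K1 cells exposed to compounds for 17hr at 37 C, 5% CO2. Caspase-3/7 activity then measured by Caspase-Glo 3/7 luminescence after 30min at room temperature.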

[14] = Caspase-3/7 induction in HepG2 cells by small molecules, qHTS cell viability counter screen (AID 1346981); further: series mostly up to about 92 µM; nearly all actives have a fitted effect of over 30% in size
Procedure, shortened: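 Multiplexed with the caspase-3/7 assay: HepG2 cells, 16 hr compound treatment, CellTiter-Fluor viability detection by fluorescence.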

[15] = target: Nuclear receptor subfamily 1 group I member 2 (Homo sapiens) (UniProt O75469); assay: Human pregnane X receptor (PXR) small molecule agonists, qHTS assay (AID 1346982); further: nearly all actives have a fitted effect of over 35% in size
Chain of Nuclear receptor subfamily 1 group I member 2 (Homo sapiens) (O75469 whole entry, looked up): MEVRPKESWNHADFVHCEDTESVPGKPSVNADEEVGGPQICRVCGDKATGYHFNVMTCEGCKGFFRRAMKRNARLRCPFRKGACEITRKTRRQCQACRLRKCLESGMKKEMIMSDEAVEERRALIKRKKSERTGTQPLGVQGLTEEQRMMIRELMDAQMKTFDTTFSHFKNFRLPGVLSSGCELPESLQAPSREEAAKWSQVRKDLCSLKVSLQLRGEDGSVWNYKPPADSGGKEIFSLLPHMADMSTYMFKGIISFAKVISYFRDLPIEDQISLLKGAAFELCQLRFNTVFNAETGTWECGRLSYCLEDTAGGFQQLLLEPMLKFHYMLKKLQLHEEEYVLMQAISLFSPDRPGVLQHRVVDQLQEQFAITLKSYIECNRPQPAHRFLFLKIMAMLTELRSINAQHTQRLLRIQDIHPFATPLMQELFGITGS
Procedure, shortened: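 We seeded PXR-Luc HepG2 cells in assay medium containing 5% charcoal-stripped FBS, added compounds 5 hr later, incubated 24 hr, and read luminescence with ONE-Glo reagent.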

[16] = target: Cytochrome P450 2D6 (Homo sapiens) (UniProt P10635); assay: Cytochrome P450 Family 2 Subfamily D Member 6 (CYP2D6) small molecule antagonists: luciferase reporter qHTS assay (AID 1671196); further: nearly all actives have a fitted effect of over 50% in size; further: potency means the concentration at half of the fitted maximal effect
Chain of Cytochrome P450 2D6 (Homo sapiens) (P10635 whole entry, looked up): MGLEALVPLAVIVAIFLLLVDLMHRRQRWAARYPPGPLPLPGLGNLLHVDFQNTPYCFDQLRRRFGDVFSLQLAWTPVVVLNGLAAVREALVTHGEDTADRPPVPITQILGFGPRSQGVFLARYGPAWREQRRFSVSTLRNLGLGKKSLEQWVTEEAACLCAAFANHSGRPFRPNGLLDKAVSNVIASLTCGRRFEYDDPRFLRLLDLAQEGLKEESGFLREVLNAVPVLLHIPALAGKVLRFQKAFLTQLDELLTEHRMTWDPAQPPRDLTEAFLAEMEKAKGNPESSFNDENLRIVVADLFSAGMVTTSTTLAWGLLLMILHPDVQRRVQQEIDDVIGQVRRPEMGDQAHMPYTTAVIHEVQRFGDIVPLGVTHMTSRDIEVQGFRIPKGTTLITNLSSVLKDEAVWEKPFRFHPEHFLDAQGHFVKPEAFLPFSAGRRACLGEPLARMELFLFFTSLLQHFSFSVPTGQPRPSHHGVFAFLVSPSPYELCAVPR
Procedure, shortened: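 Luminescence (RLU), read 20 min after detection reagent, indicated CYP2D6 conversion of proluciferin to luciferin during a 1 h NADPH-dependent reaction at room temperature.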

[17] = target: Progesterone receptor (Homo sapiens) (UniProt P06401); assay: qHTS assay to identify small molecule agonists of the progesterone receptor (PR) signaling pathway (AID 1346784; calls by dose curve; further: nearly all actives have a fitted effect of over 30% in size)
Procedure, shortened: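 Seed PR-UAS-bla HEK 293T cells (2% charcoal-stripped FBS), incubate 6 hr at 37C; add compounds in DMSO, 16 hr at 37C; add LiveBLAzer B/G substrate, 2 hr RT; read fluorescence intensity.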

[18] = target: Nuclear receptor subfamily 1 group I member 2 (Rattus norvegicus) (UniProt Q9R1A7); assay: Rat pregnane X receptor (rPXR) activation by small molecules, qHTS assay (AID 1346983); conditions: rPXR luciferase reporter cells, One-Glo luminescence, 24 h; max activation: stronger effect = higher value; further: nearly all actives have a fitted effect of over 20% in size; further: potency means the concentration at half of the fitted maximal effect
Chain of Nuclear receptor subfamily 1 group I member 2 (Rattus norvegicus) (Q9R1A7 whole entry, looked up): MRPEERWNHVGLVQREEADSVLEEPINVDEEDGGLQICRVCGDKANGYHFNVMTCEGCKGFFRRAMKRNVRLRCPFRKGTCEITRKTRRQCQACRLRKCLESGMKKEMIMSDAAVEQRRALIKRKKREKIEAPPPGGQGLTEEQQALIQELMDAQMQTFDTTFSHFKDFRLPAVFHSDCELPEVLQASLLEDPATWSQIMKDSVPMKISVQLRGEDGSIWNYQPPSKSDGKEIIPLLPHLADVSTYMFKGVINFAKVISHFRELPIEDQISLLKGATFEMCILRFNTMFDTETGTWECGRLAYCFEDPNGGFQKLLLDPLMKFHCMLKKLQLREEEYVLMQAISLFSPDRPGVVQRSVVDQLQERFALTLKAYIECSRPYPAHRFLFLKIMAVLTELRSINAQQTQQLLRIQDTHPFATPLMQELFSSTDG
Procedure, shortened: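 Cell-based rPXR activation assay: rPXR cells, 2,000 per well, rested 5hr at 37 C, then exposed to compounds in DMSO for 24 hr at 37 C. Luciferase activity read by One-Glo luminescence after 30 min at room temperature.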

[19] = target: Nuclear receptor subfamily 1 group I member 2 (Homo sapiens) (UniProt O75469); assay: CYP3A4 induction through human pregnane X receptor (PXR) by small molecules, qHTS assay (AID 1346984); further: nearly all actives have a fitted effect of over 40% in size; further: potency means the concentration at half of the fitted maximal effect
Procedure, shortened: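 qHTS, concentration-response format: HepG2 DPX-2 line, PXR/CYP3A4-luc. Exposure 24 h, 37C. Substrate Luciferin-IPA 3uM final, 3 h. Detection One-Glo, 30 min RT.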

[20] = target: Nuclear receptor subfamily 1 group I member 2 (Homo sapiens) (UniProt O75469); assay: Human pregnane X receptor (PXR) activation by small molecules, qHTS assay (AID 1346985); further: nearly all actives have a fitted effect of over 40% in size; further: potency means the concentration at half of the fitted maximal effect
Procedure, shortened: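 DPX-2 cells (HepG2 co-transfected with a PXR response element and a CYP3A4-promoter luciferase construct) were seeded at 2,000 per well, rested 5 hr at 37C, then exposed to DMSO-dissolved compounds for 24 hr. Activation was read as luciferase luminescence.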
On the % scale 0 is the no-effect control and ±100 the full control effect.

C=CC(=O)NCOCC(C)C
inactive: Potency [1] | Potency [2] | Potency [3] | Potency [4] | outcome [5] | outcome [6] | outcome [7] | outcome [8] | Potency [9] | Potency [10] | Potency [11] | Potency [12] | outcome [13] | Potency [14] | Potency [15] | Potency [16]

CC(C)CCCC(=O)O
inactive: Potency [1] | Potency [3] | Potency [4] | outcome [5] | outcome [6] | outcome [7] | Potency [10] | Potency [11] | Potency [12] | outcome [13] | Potency [14] | Potency [15] | Potency [16]

CCC(C)=O
inactive: Potency [1] | Potency [3] | Potency [4] | outcome [5] | outcome [7] | outcome [8] | Potency [9] | Potency [10] | Potency [11] | Potency [12] | outcome [13] | Potency [14] | Potency [15] | Potency [16]

N#C/C(=C1/SC[C@@H](c2ccc(Cl)cc2Cl)S1)n1ccnc1
inactive: Potency [1] | Potency [17] | outcome [5] | outcome [6] | outcome [8] | Potency [9] | Potency [11] | outcome [13] | Potency [14] | Potency [15]
active: Potency [16] 219 nM

COCc1c(C(C)C)nc(C(C)C)c(/C=C/[C@@H](O)C[C@@H](O)CC(=O)O)c1-c1ccc(F)cc1
inactive: Potency [1] | Potency [17] | outcome [5] | outcome [6] | Potency [10] | outcome [13] | Potency [16]
active: Potency [11] 2.11 µM and 958 nM | Potency [18] 11.2 µM | Potency [19] 3.16 µM | Potency [20] 3.55 µM

CC(=O)OCC(=O)[C@H]1CC[C@H]2[C@@H]3CCC4=CC(=O)CC[C@]4(C)[C@H]3CC[C@]12C
inactive: Potency [1] | Potency [2] | Potency [3] | outcome [5] | outcome [7] | Potency [9] | Potency [10] | Potency [11] | Potency [12] | outcome [13] | Potency [14] | Potency [15] | max activation [18] 2.69% | Potency [19] | Potency [20]

CCN(Cc1cccc(S(=O)(=O)O)c1)c1ccc(C(=C2C=CC(=[N+](CC)Cc3cccc(S(=O)(=O)[O-])c3)C=C2)c2ccccc2)cc1
inactive: Potency [1] | Potency [2] | Potency [3] | Potency [4] | outcome [5] | outcome [8] | Potency [9] | Potency [10] | Potency [11] | outcome [13]

c1cnc2c(n1)CCCC2
inactive: Potency [1] | Potency [2] | Potency [3] | Potency [4] | outcome [5] | outcome [6] | outcome [7] | Potency [9] | Potency [10] | Potency [11] | Potency [12] | outcome [13] | Potency [14] | Potency [15] | Potency [16]

CN1CCCN=C1/C=C/c1cccs1
inactive: Potency [1] | Potency [2] | Potency [3] | Potency [4] | outcome [5] | outcome [6] | outcome [7] | Potency [10] | Potency [11] | Potency [12] | outcome [13] | Potency [14]
